Data: PubChem BioAssay AID1159580 (chemical genetic matrix, 2015)
Hit rate of the full screen: of about 5,500 compounds, about 2,000 (36%) were called active. Roughly 18% stayed inconclusive and do not appear here. Rule as the data show it: active = normalized growth mostly below about 0.91 (no sharp cut-off); inconclusive = no clear call, values can overlap the other calls; inactive = mostly above about 0.92. The list shows a part of the results.

Assay: chemical genetic growth profiling, strain panel (AID 1159580);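 also: tested at 20 µM; growth read once vehicle control cultures reached saturation at 30 °C; 1 = growth at the plate median or of vehicle wells; lower values mean less growth of the strain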
Conditions: growth OD

Measured: normalized growth

CC(=O)N[C@@H](Cc1c[nH]c2ccccc12)C(=O)O
inactive: S. cerevisiae deletion strains, locus YJR075W, strain HOC1, hits give low values 1 | S. cerevisiae deletion strains, locus YKL009W, strain mrt4, hits give low values 0.981 | S. cerevisiae deletion strains, locus YKL068W, hits give low values 1.01 | S. cerevisiae deletion strains, locus YKL085W, strain MDH1 (second series), hits give low values 1.01 | S. cerevisiae deletion strains, locus YKL085W, strain MDH1, hits give low values 1.01 | S. cerevisiae deletion strains, locus YKL160W, strain elf1, hits give low values 0.962 | S. cerevisiae deletion strains, locus YKL190W, strain CNB1, hits give low values 1 | S. cerevisiae deletion strains, locus YKR001C, strain vps1, hits give low values 1.02 | S. cerevisiae deletion strains, locus YKR026C, strain gcn3, hits give low values 0.987 | S. cerevisiae deletion strains, locus YKR091W, strain srl3, hits give low values 0.977 | S. cerevisiae deletion strains, locus YLL001W, strain dnm1, hits give low values 0.983 | S. cerevisiae deletion strains, locus YLL026W, hits give low values 0.99 | S. cerevisiae deletion strains, locus YLL041C, strain sdh2, hits give low values 1 | S. cerevisiae deletion strains, locus YLR027C, strain aat2, hits give low values 0.994 | S. cerevisiae deletion strains, locus YLR039C, strain RIC1, hits give low values 1.02 | S. cerevisiae deletion strains, locus YLR058C, strain SHM2, hits give low values 1.01 | S. cerevisiae deletion strains, locus YLR102C, strain apc9, hits give low values 1.02 | S. cerevisiae deletion strains, locus YLR113W, strain HOG1, hits give low values 1 | S. cerevisiae deletion strains, locus YLR221C, strain rsa3, hits give low values 1.01 | S. cerevisiae deletion strains, locus YLR258W, strain gsy2, hits give low values 0.967 | S. cerevisiae deletion strains, locus YLR262C, strain YPT6 (second series), hits give low values 1.02 | S. cerevisiae deletion strains, locus YLR262C, strain YPT6, hits give low values 1.02 | S. cerevisiae deletion strains, locus YLR268W, strain sec22, hits give low values 1.04 | S. cerevisiae deletion strains, locus YLR320W, strain mms22, hits give low values 1.02 | S. cerevisiae deletion strains, locus YLR330W, strain CHS5, hits give low values 1.01 | S. cerevisiae deletion strains, locus YLR342W, strain FKS1 (second series), hits give low values 1.04 | S. cerevisiae deletion strains, locus YLR342W, strain FKS1, hits give low values 0.981 | S. cerevisiae deletion strains, locus YLR357W, strain rsc2, hits give low values 0.983 | S. cerevisiae deletion strains, locus YLR370C, strain arc18, hits give low values 0.995 | S. cerevisiae deletion strains, locus YLR371W, strain rom2, hits give low values 1.03 | S. cerevisiae deletion strains, locus YLR384C, strain iki3, hits give low values 0.984 | S. cerevisiae deletion strains, locus YLR418C, strain cdc73, hits give low values 1.07 | S. cerevisiae deletion strains, locus YML016C, strain PPZ1, hits give low values 1.01 | S. cerevisiae deletion strains, locus YML032C, strain rad52, hits give low values 1.02 | S. cerevisiae deletion strains, locus YML120C, strain ndi1, hits give low values 0.989 | S. cerevisiae deletion strains, locus YML124C, strain tub3, hits give low values 1.02 | S. cerevisiae deletion strains, locus YMR058W, strain fet3, hits give low values 0.988 | S. cerevisiae deletion strains, locus YMR078C, strain ctf18, hits give low values 1.02 | S. cerevisiae deletion strains, locus YMR125W, strain sto1, hits give low values 0.973 | S. cerevisiae deletion strains, locus YMR129W, hits give low values 0.976 | S. cerevisiae deletion strains, locus YMR205C, strain PFK2, hits give low values 0.985 | S. cerevisiae deletion strains, locus YMR223W, strain ubp8, hits give low values 1.02 | S. cerevisiae deletion strains, locus YMR231W, strain pep5, hits give low values 0.978 | S. cerevisiae deletion strains, locus YMR263W, strain SAP30, hits give low values 0.998 | S. cerevisiae deletion strains, locus YMR307W, strain GAS1, hits give low values 0.959 | S. cerevisiae deletion strains, locus YNL067W, strain RPL9B, hits give low values 1.01 | S. cerevisiae deletion strains, locus YNL071W, strain lat1, hits give low values 0.99 | S. cerevisiae deletion strains, locus YNL128W, strain TEP1, hits give low values 1.01 | S. cerevisiae deletion strains, locus YNL153C, strain GIM3, hits give low values 1.01 | S. cerevisiae deletion strains, locus YNL183C, strain NPR1, hits give low values 0.886 | S. cerevisiae deletion strains, locus YNL209W, strain ssb2, hits give low values 0.989 | S. cerevisiae deletion strains, locus YNL233W, strain BNI4, hits give low values 1.01 | S. cerevisiae deletion strains, locus YNL248C, strain rpa49, hits give low values 0.98 | S. cerevisiae deletion strains, locus YNL250W, strain rad50, hits give low values 1 | S. cerevisiae deletion strains, locus YNL271C, strain bni1, hits give low values 1.03 | S. cerevisiae deletion strains, locus YNL298W, strain CLA4, hits give low values 1.02 | S. cerevisiae deletion strains, locus YNL307C, strain MCK1, hits give low values 1.03 | S. cerevisiae deletion strains, locus YNL322C, strain KRE1 (second series), hits give low values 0.995 | S. cerevisiae deletion strains, locus YNL322C, strain KRE1, hits give low values 1 | S. cerevisiae deletion strains, locus YNR049C, strain mso1, hits give low values 0.959 | S. cerevisiae deletion strains, locus YNR052C, strain pop2, hits give low values 1.01 | S. cerevisiae deletion strains, locus YOL006C, strain TOP1, hits give low values 1.09 | S. cerevisiae deletion strains, locus YOL012C, strain htz1 0.924 | S. cerevisiae deletion strains, locus YOL147C, strain pex11, hits give low values 1.02 | S. cerevisiae deletion strains, locus YOR001W, strain rrp6, hits give low values 1.01 | S. cerevisiae deletion strains, locus YOR061W, strain CKA2, hits give low values 1.01 | S. cerevisiae deletion strains, locus YOR069W, strain VPS5, hits give low values 1 | S. cerevisiae deletion strains, locus YOR070C, strain gyp1, hits give low values 0.996 | S. cerevisiae deletion strains, locus YOR080W, strain dia2, hits give low values 0.986 | S. cerevisiae deletion strains, locus YOR083W, strain WHI5, hits give low values 0.97 | S. cerevisiae deletion strains, locus YOR106W, strain vam3, hits give low values 0.964 | S. cerevisiae deletion strains, locus YOR136W, strain idh2, hits give low values 1.01 | S. cerevisiae deletion strains, locus YOR144C, strain elg1, hits give low values 1.02 | S. cerevisiae deletion strains, locus YOR184W, strain ser1, hits give low values 1.02 | S. cerevisiae deletion strains, locus YOR231W, strain MKK1, hits give low values 0.994 | S. cerevisiae deletion strains, locus YOR265W, strain rbl2, hits give low values 1.01 | S. cerevisiae deletion strains, locus YOR270C, strain vph1, hits give low values 1.01 | S. cerevisiae deletion strains, locus YOR290C, strain snf2, hits give low values 0.974 | S. cerevisiae deletion strains, locus YOR316C, strain cot1, hits give low values 1.02 | S. cerevisiae deletion strains, locus YPL051W, strain arl3, hits give low values 0.989 | S. cerevisiae deletion strains, locus YPL055C, strain LGE1, hits give low values 1.01 | S. cerevisiae deletion strains, locus YPL078C, strain atp4, hits give low values 0.978 | S. cerevisiae deletion strains, locus YPL106C, strain sse1, hits give low values 0.949 | S. cerevisiae deletion strains, locus YPL240C, strain hsp82, hits give low values 1 | S. cerevisiae deletion strains, locus YPL241C, strain CIN2, hits give low values 1 | S. cerevisiae deletion strains, locus YPL256C, strain CLN2, hits give low values 0.99 | S. cerevisiae deletion strains, locus YPR119W, strain clb2, hits give low values 1.02 | S. cerevisiae deletion strains, locus YPR141C, strain kar3, hits give low values 1.02 | S. cerevisiae deletion strains, locus YPR163C, strain tif3, hits give low values 1.04 | S. cerevisiae deletion strains, locus YPR167C, strain met16, hits give low values 1.01 | S. cerevisiae deletion strains, strain wtn01, hits give low values 1.01 | S. cerevisiae strains, strain wild type, hits give low values 1
